Measurements published in PubChem BioAssay AID2284378 (EPA ToxCast).
Results filed as inconclusive are left out. Activity calls are given as the source filed them. The calls were made as follows: active = hit-call score of the fitted dose curve at least 0.9, where 1 is the maximum; inconclusive = response in the unintended direction; inactive = score below 0.9.

System: frog Retinoid X Receptor beta (RXRb), gene 394278
Assay: ATG_frRXRb_EcoTox2: Attagene TRANS-FACTORIAL EcoTox-2 HepG2 Assay for frog Retinoid X Receptor beta (RXRb)
Description: ATG_EcoTox2 is a cell-based, multiplexed assay created by modifying the existing Attagene TRANS-FACTORIAL system to include a panel of nuclear receptors from some or all the following species: human (Homo sapiens), african clawed frog (Xenopus laevis), rainbow trout (Oncorhynchus mykiss), japanese medaka (Oryzias latipes), and zebrafish (Danio rerio). The ECOTOX2-FACTORIAL format uses HepG2, a human liver cell line, with measurements taken at 24 hours after chemical dosing in a 24-well plate. ATG_frRXRb_EcoTox2 is one of 29 assay components calculated in the ATG_EcoTox2 assay. It is designed to make measurements of mRNA induction, a form of inducible reporter, as detected with fluorescence intensity signals by Reverse transcription polymerase chain reaction (RT-PCR) and Capillary electrophoresis technology.The assay endpoint ATG_frRXRb_EcoTox2 was analyzed in the positive analysis fitting direction relative to DMSO as the negative control and baseline of activity. Using a type of inducible reporter, measures of mRNA for gain-of-signal activity can be used to understand the reporter gene at the transcription factor-level as they relate to the gene RXRb. Furthermore, this assay endpoint can be referred to as a primary readout, because this assay has produced multiple assay endpoints where this one serves a reporter gene function. […]
Human liver HepG2 cells are transiently transfected with multiple reporter transcription units (MRTUs) in 6-well plates using FuGene 6 reagent (Roche; 3 ml FuGene/1 mg DNA). […] A major difference between the CIS and TRANS system is that in CIS activities of endogenous TFs are measured, whereas the TRANS assay evaluates changes in activities of exogenous, chimeric NR-Gal4 proteins. […] The fragments were purified using Qiaquick PCR columns (Qiagen), analyzed on an ABI 3130xL genetic analyzer (Applied Biosystems) with peak positions identified by using a set of X-rhodamine (ROX)-labeled MapMarker1000 molecular weight standards (BioVentures). […]

Row | Structure (SMILES) | AC50
1 | CCCCOCN(C(=O)CCl)c1c(CC)cccc1CC | 38.5 µM (active)
2 | O=C(O)C(F)(F)C(F)(F)C(F)(F)C(F)(F)C(F)(F)C(F)(F)C(F)(F)F | 30 µM (active)
3 | [Cl][Sn]([c]1ccccc1)([c]1ccccc1)[c]1ccccc1 | 0.0888 µM (active)
